# In the library only some 4.6% were active in any assay of this set; here they are far more common.
# NLRP3 yeast inh: NALP3 inflammasome inhibitors in reconstituted yeast, primary screen, luminescence, uHTS. Yeast reconstituted NLRP3/ASC/caspase-1, beta-gal luminescence, 24 h. inhibition, % at 10 µM. 330,000 compounds, 0.39% hits. AID 2825, 2010;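 active means inhibition of 50% or more; inactive means inhibition below 50%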;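 further: plate controls were induced DMSO wells for no effect and uninduced yeast grown without galactose for full effect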
# SKKanGAS inh: S. pyogenes SKKanGAS growth inhibitors in kanamycin, primary screen, streptokinase expression inhibitor project, SKKanGAS strain, BacTiter-Glo luminescence. 6 h. inhibition, % at 7.5 µM. 300,000 compounds, 1.3% hits. AID 1662, 2009;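 active means mean replicate score, as percent of positive control median, at least 50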;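 further: strain carries kanamycin resistance gene driven by streptokinase promoter and grows in 40 µg/ml kanamycin; loss of luminescence reflects streptokinase promoter inhibition or plain growth inhibition; 0% = median of DMSO wells and 100% = positive control at its reference dose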
# tim23-1 inh: growth inhibitors of tim23-1 mutant yeast, primary screen, luminescence, uHTS | S. cerevisiae tim23-1 growth, BacTiter-Glo luminescence, 24 h | inhibition, % at 20 µM | 330,000 compounds, 1.3% hits | AID 463212, 2010;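 active means growth inhibition of the mutant yeast at or above 50%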;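 further: temperature-sensitive mutant grown at 25 °C; plate controls were DMSO-treated mutant yeast for no effect and medium wells lacking yeast for full effect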
# PfHsp90 set2: growth inhibition of PfHsp90-expressing yeast, primary screen, antimalarial PfHsp90 inhibitor project, S. cerevisiae, BacTiter-Glo luminescence, single point, set 2; BacTiter-Glo ATP, 48 h; yeast lacking PDR1 and PDR3 efflux regulators; inhibition, % at 9.4 µM; 310,000 compounds, 0.32% hits; AID 504621, 2011;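 active means every replicate shows inhibition above about 80%, whatever the replicate mean, limit read from the data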;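 further: 0% = DMSO neutral controls and 100% = 20 µM radicicol positive controls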
# tim10-1 inh: growth inhibitors of tim10-1 mutant yeast, primary screen, luminescence, uHTS; S. cerevisiae tim10-1 ts strain growth, BacTiter-Glo, 24 h; inhibition, % at 20 µM; 330,000 compounds, 2.2% hits;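 active means inhibition of at least 40%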;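 further: mutant grown at 25 °C; 0% = DMSO wells with yeast and 100% = wells holding no yeast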
# TIM10 inh: growth inhibitors of isogenic TIM10 control yeast, primary screen, counter-screen for tim10-1 yeast inhibitor project, luminescence, uHTS | S. cerevisiae TIM10 strain growth, BacTiter-Glo luminescence, 24 h | inhibition, % at 10 µM | 330,000 compounds, 1.4% hits | AID 463195, 2010;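 active means inhibition of 40% or more at the single tested concentration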;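 further: wild-type TIM10 isogenic control strain grown at permissive 25 °C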
# tim23-1 conf: tim23-1 mutant yeast growth inhibitors, confirmation, luminescence, single concentration; inhibition, % at 20 µM; shares compounds with tim23-1 inh; 4,400 compounds, 83% hits; S. cerevisiae tim23-1 growth, BacTiter-Glo luminescence, 24 h; AID 463218, 2010;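 active means inhibition above about 39% in either of two replicate wells at 20 µM, limit read from the data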;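 further: temperature-sensitive tim23-1 mutant grown at 25 °C; 0% = DMSO wells with yeast and 100% = medium wells without yeast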
# The depositor's hits bear a star; / = no result given.
SMILES,NLRP3 yeast inh,SKKanGAS inh,tim23-1 inh,PfHsp90 set2,tim10-1 inh,TIM10 inh,tim23-1 conf
COc1cccc(CC(=O)OC(C)C(=O)Nc2ncc(Cl)cc2Cl)c1 (stereo not given),5,-8,13,-32,10,-4,/
O=C(OCc1nc2ccccc2s1)c1ccc([N+](=O)[O-])o1,15,7,55*,13,0,20,59*
CCN(CC)S(=O)(=O)c1ccc(Cl)c(NC(=O)COC(=O)c2nc3nc(C)cc(C)n3n2)c1,11,/,8,8,-1,5,/
O=C(CCNS(=O)(=O)c1ccccc1)NNC(=O)C1COc2ccccc2O1 (stereo not given),9,-4,-3,3,-30,-7,/
C=C(C)C(O)Cc1c(OC)ccc(C(=O)/C=C/c2ccc(O)cc2)c1O (stereo not given),37,/,54*,14,24,30,42*
CCC1CCc2sc(C(=O)N(C)CC(=O)Nc3ccc(OC)cc3)cc2C1 (stereo not given),38,10,51*,-15,33,0,45*
Cc1csc2c(N3CCN(C(=S)Nc4ccc(C(F)(F)F)cc4)CC3)ncnc12,22,35,55*,-5,25,26,46*
Cc1nc(-c2cnn(-c3ccccc3)c2)c2cc(C)oc2n1,27,24,51*,3,24,34,45*
CCN(CC)c1ccc(C(=O)Nc2cccc(F)c2)cc1,47,-3,65*,12,21,19,73*
COc1ccc(-c2c(NC(=O)c3ccco3)oc3c(C)cccc3c2=O)cc1,13,3,51*,-1,34,26,43*
Cc1cc(NC2CCCC2)n2ncc(-c3ccccc3)c2n1,15,23,50*,-21,37,22,18
Cc1c(C2(O)CCCCC2)[nH]c2cnccc12,21,/,11,24,-3,1,/
COC(=O)[C@]1(C)CCC[C@@]2(C)C3CC[C@@]4(C)C[C@]3(CCC21)CC4=NO (stereo not given in full),26,/,52*,21,18,24,46*
Cc1[nH]c2ccccc2c1C(=O)C(=O)NCc1ccco1,4,1,13,-2,18,12,/
CNC(=O)C(=O)Nc1cc2c3c(c1)CCN3C(=O)CC2,16,-4,-20,-2,5,0,/
O=C(CN1CCc2cc3c(cc2C1)OCCCO3)Nc1cccc(Br)c1,3,1,60*,2,39,-1,74*
CN(Cc1ccccc1)C(=S)NC(=O)c1cccs1,34,22,51*,-32,33,24,36
Cc1ccc(C(C)C)c(OCC(=O)Nn2c(=O)[nH]c3ccccc3c2=O)c1,7,18,16,-11,16,-11,/
CS/C(=N\S(=O)(=O)c1ccc(Cl)cc1)c1ccccc1,6,4,57*,5,23,36,36
O=C(NCc1ccccc1Cl)c1cc2ccccc2oc1=O,15,4,20,-2,14,0,/
Cn1c(=NC(=O)c2ccccc2[N+](=O)[O-])sc2cccc(F)c21,14,-5,97*,-23,2,-9,-15
COc1cc(/C=C2\OC(=O)c3c(OC)cccc32)ccc1O,31,14,53*,43,35,28,48*
COc1cc2c(cc1OC)CN(CCC(C)c1ccc(Cl)cc1)CC2 (stereo not given),22,0,-8,2,-9,0,/
O=C1CC(c2ccccc2)CC(O)=C1C=Nc1ccccc1 (stereo not given),26,-7,25,25,24,-9,/
C=C1c2cccc(OC)c2O[C@H](C(=O)OCC)[C@@H]1CC(CC)CCCC (stereo not given in full),/,/,51*,-15,27,16,36
SMILES,NLRP3 yeast inh,SKKanGAS inh,tim23-1 inh,PfHsp90 set2,tim10-1 inh,TIM10 inh,tim23-1 conf
CC(=O)NS(=O)(=O)c1ccc(NC(=S)NC(=O)C2CCC2)cc1,24,-3,-2,1,-12,4,/
O=C(OCC(=O)N1CCN(C(=O)c2ccco2)CC1)c1cc(-c2ccc(F)cc2)nc2ccccc12,-11,20,32,41,31,-5,/
C=CCS/C(N)=N\N=C\c1cc(Br)cc([N+](=O)[O-])c1O,31,31,55*,-32,11,17,44*
COCC1CCCCN1C(=O)c1cccc(OC2CCN(S(C)(=O)=O)CC2)c1 (stereo not given),3,-5,-2,13,-7,9,/
COc1cccc(N2C(=O)c3ccncc3C2=O)c1,10,-3,-8,20,15,-18,/
CC1CC(C)CN(C(=O)CCNC(=O)c2ccccc2Cl)C1 (stereo not given),15,-2,15,-9,21,11,/
C[C@]12CC[C@H](OC(=O)CCC(=O)O)CC1=CCC1C2CC[C@@]2(C)C1CC[C@@H]2N (stereo not given in full),8,/,4,/,12,-1,/
CC(C)c1ccc2[nH]c3c(c2c1)[C@@H]1CCN2C(=O)CCC[C@H](C3)[C@H]12,6,-1,-13,-77,22,-4,/
COCCCNC(=S)N/N=C/c1ccc(OC)c(Br)c1,9,-2,17,-2,24,17,/
COC(=O)c1ccc(N2CCN(C)CC2)c(NC(=O)COc2cccc(C)c2)c1,27,-10,6,20,1,-11,/
CNC(=O)c1sc(-c2ccccc2)nc1C,13,-1,-12,-15,-6,6,/
Fc1ccccc1NC(=S)NCCc1ccc(Cl)cc1,31,/,55*,-21,30,30,55*
Nc1n[nH]c(C2CC2)c1N=Nc1ccc(Cl)cc1,21,-4,69*,/,8,25,24
NCCOc1ccc(C23CC4CC(CC(C4)C2)C3)cc1,29,18,66*,21,26,-13,77*
Cn1c(N2CCOCC2)nc2c1c(=O)n(Cc1ccc(Cl)c(Cl)c1)c(=O)n2C,43,/,55*,3,37,15,38
CC(=O)NC(c1ccc(C(C)C)cc1)c1ccc2cccnc2c1O (stereo not given),18,11,58*,108*,9,-30,60*
O=C(CCCN1C(=O)/C(=C/c2ccccc2OC(F)F)SC1=S)Nc1cccnc1,24,/,51*,/,16,24,52*
CN(C(=O)c1ccc(S(=O)(=O)N2CCCC2)cc1)C1CCS(=O)(=O)C1 (stereo not given),19,1,-1,/,1,-1,/
O=S(=O)(Nc1ccc2c(c1)OCO2)c1ccc(Cl)cc1F,50,/,7,14,1,-4,/
